A selection: hits, their analogues and other compounds. The true share with any hit is near 1.8%.
DENV2 CPE rescue – DENV2-induced cell death inhibition. AID 651640. CPE inhibition, % at 9.99 µM. 350,000 tested, 1.7% active. DENV2-infected cells, cytopathic effect rescue, plate reader; in the data active = CPE inhibition above about 20%, passing the limit was not always enough; inconclusive = no clear call, values can overlap the other calls; tested in BHK-21 cells
AF4-AF9 inh – inhibitors of human MLL-AF4/AF9 interaction. AID 651704. AlphaScreen, biotin-AF4 peptide binding to FLAG-AF9. 350,000 tested, 0.47% active. P42568. inhibition, % at 10 µM;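 active = every replicate reaching a set inhibition limit, whatever the replicate mean, cut at about 25% in these data; inconclusive = mean inhibition reaches that limit but some replicates miss it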
ERp5 inh – ERp5 (human) disulfide isomerase inhibition; Q15084; inhibition, % at 9.99 µM; 350,000 tested, 0.05% active; ERp5 insulin aggregation, absorbance 650 nm, 90 min; AID 651711;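 active = mean replicate inhibition above about 25%, with every replicate also reaching it, limit read from the data, passing the limit was not always enough; inconclusive = only one of those two criteria met; inactive = neither criterion met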
ERAP1 inh – inhibitors of human ERAP1 aminopeptidase | inhibition, % at 10.7 µM | 340,000 tested, 0.15% active | AID 652197 | recombinant ERAP1, Leu-AMC fluorescence, 60 min;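 active = mean replicate inhibition of at least 30%, or all replicates individually reaching that 30% level; inactive = mean below 30% and not every replicate reaching it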
PDI turbidity – blocks human protein disulfide isomerase activity. P07237. PDI insulin aggregation turbidity, A650, 90 min. inhibition, % at 10 µM. 350,000 tested, 0.052% active;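 active = mean inhibition across replicates of 30% or more, whatever share of single replicates reach that level; inconclusive = mean inhibition below 30% while every single replicate reaches 30%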
Target sequence (P07237 whole entry, looked up): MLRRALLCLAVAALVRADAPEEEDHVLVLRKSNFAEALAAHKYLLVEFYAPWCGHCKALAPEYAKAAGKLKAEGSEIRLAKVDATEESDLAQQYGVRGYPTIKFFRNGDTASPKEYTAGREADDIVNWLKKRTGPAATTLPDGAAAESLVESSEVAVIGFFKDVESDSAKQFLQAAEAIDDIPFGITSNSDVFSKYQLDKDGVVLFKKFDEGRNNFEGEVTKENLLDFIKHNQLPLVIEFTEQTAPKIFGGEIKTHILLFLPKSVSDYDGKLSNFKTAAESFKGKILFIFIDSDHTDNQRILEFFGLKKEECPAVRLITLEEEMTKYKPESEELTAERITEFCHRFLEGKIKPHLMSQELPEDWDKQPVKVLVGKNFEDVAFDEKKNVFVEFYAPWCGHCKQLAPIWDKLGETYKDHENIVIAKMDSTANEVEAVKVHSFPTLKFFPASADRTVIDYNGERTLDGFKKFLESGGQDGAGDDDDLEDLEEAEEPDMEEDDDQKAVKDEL
Numbers stand for hits; 0 = inactive; ? = inconclusive; - = not tested or not shown; ! = not confirmed by another sample.

SMILES	DENV2 CPE rescue	AF4-AF9 inh	ERp5 inh	ERAP1 inh	PDI turbidity
COc1ccc(S(=O)(=O)N2CCCC2C(=O)NCC(=O)Nc2cccc(Cl)c2C)cc1 (configuration not stated)	70	0	0	0	0
O=C(NCc1ccccc1)C1=C[C@@H](C2CC2)C[C@@H](OCCCCO)O1	0	0	0	0	0
O=C(N[C@H]1CC[C@H](CCNC(=O)c2ccccc2F)O[C@@H]1CO)c1cnccn1	?	0	0	0	-
COc1ccc(C#Cc2ccc([C@@H]3[C@@H](CO)N4CCCCN(S(=O)(=O)c5cn(C)cn5)C[C@H]34)cc2)cc1	43	0	0	0	-
COc1cccc(S(=O)(=O)Nc2ccc3c(c2)C(=O)N(C)C[C@@H](OC)[C@@H](C)CN[C@H](C)CO3)c1	22	0	0	0	-
CC(C)NC(=O)N(C)C[C@H]1Oc2ncc(-c3ccccc3F)cc2C(=O)N([C@H](C)CO)C[C@H]1C	0	0	0	0	-
C[C@@H]1CN([C@@H](C)CO)C(=O)c2cc(NC(=O)CCC(F)(F)F)ccc2O[C@H]1CN(C)C	0	0	0	0	-
C[C@H](CO)N1C[C@H](C)[C@@H](CN(C)C(=O)NC2CCCCC2)OCCCC[C@H](C)Oc2ccc(NC(=O)Nc3ccc(C(F)(F)F)cc3)cc2C1=O	?	0	0	0	-
CCCC(=O)Nc1cc(OC)c(NC(=S)Nc2ccc(CC)cc2)cc1OC	0	0	0	0	0
C[C@@H]1CCCCO[C@H](CN(C)C(=O)Nc2ccc(C(F)(F)F)cc2)[C@H](C)CN([C@H](C)CO)C(=O)c2cc(NC(=O)C3CCCCC3)ccc2O1	32.4	0	0	0	-
Cc1noc(C)c1NC(=O)Nc1ccc2c(c1)C(=O)N([C@@H](C)CO)C[C@@H](C)[C@H](CN(C)C(=O)NC1CCCCC1)OCCCC[C@H](C)O2	0	0	0	0	-
Cc1nc2ccccc2n1C(c1cccnc1)c1nc2ccccc2[nH]1 (configuration not stated)	38	0	0	0	-
COc1ccc(CCC(=O)NC2CCCc3ccccc32)cc1OC (configuration not stated)	0	0	0	32	0
O=C(NCC(F)(F)F)[C@H]1[C@H](CO)[C@H]2Cn3c(cccc3=O)[C@H]2N1Cc1cccc(F)c1	0	0	0	0	-
Cc1ccc(/C(O)=C2\C(=O)C(=O)N(C)C2c2ccccc2)cc1 (configuration not stated)	39.4	0	0	0	0
CN(C)CCCN(C(=O)c1ccc2c(c1)CCCC2)c1nc2ccc(Cl)cc2s1	0	27	0	0	0
C/C=C/c1cnc2c(c1)C(=O)N([C@H](C)CO)C[C@@H](C)[C@@H](CN(C)C(=O)Nc1ccccc1F)O2	30	0	0	0	-
COc1ccc(-c2c(-c3cc(OC)cc(OC)c3)n(C)c3ccc(Br)cc23)cc1	32	0	0	-	0
C[C@@H]1CN([C@H](C)CO)C(=O)Cc2cc(NS(=O)(=O)c3ccccc3)ccc2O[C@H]1CN(C)Cc1ccc(Cl)c(Cl)c1	33	0	0	0	-
C=CCNCC(=O)N1N=C(c2ccc3ccccc3c2)CC1c1ccc(OC)cc1 (configuration not stated)	0	0	0	0	0
COc1ccc(S(=O)(=O)Nc2ccc3c(c2)C(=O)N([C@@H](C)CO)C[C@H](C)[C@H](CN(C)C(=O)Nc2cccc4ccccc24)OCCCC[C@H](C)O3)cc1	0	-	-	-	-
C[C@@H]1CN([C@H](C)CO)S(=O)(=O)c2ccc(C3=CCCCC3)cc2O[C@@H]1CN(C)C(=O)Nc1ccc2c(c1)OCO2	0	0	0	0	-
COc1ccc(NC(=O)Nc2ccc3c(c2)C(=O)N([C@@H](C)CO)C[C@@H](C)[C@H](CN(C)C(=O)C2CCCCC2)OCCCC[C@H](C)O3)cc1	0	0	0	0	-
O=C(C1CCOCC1)N1CC(=O)N2[C@H](CO)[C@H](c3ccc(-c4ccccc4F)cc3)[C@@H]2C1	0	0	0	0	-
CCCC(=O)N1C[C@@H]2[C@H](c3ccccc31)[C@@H](CO)N2C(=O)Nc1ccccc1	0	0	0	0	-
SMILES	DENV2 CPE rescue	AF4-AF9 inh	ERp5 inh	ERAP1 inh	PDI turbidity
C[C@@H]1CN([C@H](C)CO)C(=O)CCCn2nncc2CO[C@@H]1CN(C)C(=O)Cc1ccccc1	33!	0	0	0	0
COc1ccc2c3c([nH]c2c1)[C@@H](CO)N(Cc1nccs1)CC31CN(C(=O)C2CCCC2)C1	29	0	80	0	-
C[C@@H]1CN([C@@H](C)CO)C(=O)Cc2cc(NS(=O)(=O)c3ccccc3)ccc2O[C@@H]1CN(C)Cc1ccc(-c2ccccc2)cc1	44	0	0	0	-
COc1cccc(NC(=O)N2CCc3nc(Nc4cc(Cl)cc(Cl)c4)ncc3C2)c1	0	0	0	0	0
O=C1N[C@H](Cc2ccccc2)COCn2nncc2CC[C@@H]1Cc1ccccc1	-	0	-	-	-
O=C(CSc1ccccn1)N/N=C/c1cccc([N+](=O)[O-])c1	46	0	0	0	0
N#C[C@@H]1[C@@H](c2ccccc2)[C@H](CO)N1S(=O)(=O)Cc1ccccc1	0	0	0	0	-
C[C@H](CO)N1C[C@H](C)[C@H](CN(C)CC2CCCCC2)OCCCC[C@H](C)Oc2ccc(NC(=O)Nc3ccc(F)cc3)cc2C1=O	24.5	0	0	0	-
CCN(CC(=O)Nc1ccc(NC(C)=O)cc1)C(=O)Cc1c(Cl)cccc1Cl	55	0	0	0	0
O=C(NC1CCCC1)C(C1CC1)n1c(C2CCCC2)nc2ccccc21 (configuration not stated)	51	0	0	0	-
C[C@H]1CN([C@@H](C)CO)C(=O)c2cc(NC(=O)NC3CCCCC3)ccc2O[C@H]1CN(C)Cc1ccccc1	0	33	0	0	-
CC(C)NC(=O)Nc1ccc2c(c1)C(=O)N([C@H](C)CO)C[C@H](C)[C@H](CN(C)CC1CCCCC1)OCCCC[C@H](C)O2	0	0	0	0	-
CC(=O)N1c2ccccc2[C@H](C)[C@H]1C	70	0	0	0	0
CCn1c(=O)c2cc(C(=O)N3CCN(C)CC3)sc2c2ccccc21	?	0	0	0	-
Cc1noc(C)c1NC(=O)Nc1ccc2c(c1)C(=O)N([C@H](C)CO)C[C@H](C)[C@H](CN(C)C(=O)NC1CCCCC1)OCCCC[C@@H](C)O2	30.8!	0	0	0	0
C[C@@H]1CN([C@H](C)CO)C(=O)c2cc(NC(=O)c3ccncc3)ccc2O[C@@H](C)CCCCO[C@H]1CN(C)C	85	0	0	0	-
COCCNC(=O)C[C@@H]1C[C@H]2c3cc(NC(=O)Nc4ccccc4F)ccc3O[C@H]2[C@@H](CO)O1	0	-	-	-	-
C[C@H]1CN([C@@H](C)CO)C(=O)c2cc(NC(=O)CCCN(C)C)ccc2O[C@@H]1CN(C)Cc1ccc(Oc2ccccc2)cc1	0	0	0	0	-
O=C(Nc1ccc(C2=NCCN2)cc1)c1ccc(C(=O)Nc2ccc(C3=NCCN3)cc2)c([N+](=O)[O-])c1	0	38	0	0	0
C[C@H](CO)N1C[C@H](C)[C@H](CN(C)C(=O)Nc2ccc3c(c2)OCO3)Oc2ccc(NC(=O)Nc3cccc4ccccc34)cc2C1=O	0	0	0	0	-

Compound activity deposited in PubChem by Broad Institute.
